Screening data deposited in PubChem BioAssay by several laboratories.
COUP-TFII inh – blocks human COUP-TFII nuclear receptor; HEK293T NGFI-A luciferase reporter, luminescence; inhibition, % at 8.6 µM; 0.7% of 370,000 active; AID 686940;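 active = inhibition above a per-plate cutoff, mean inhibition of test wells between control levels plus 3 SD, cut at about 38% in these data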;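 note: cells cotransfected with COUP-TFII expression vector driving the NGFI-A reporter; 0% = median of COUP-TF2 test wells and 100% = reporter-only cells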
Target sequence (P24468 whole entry, looked up): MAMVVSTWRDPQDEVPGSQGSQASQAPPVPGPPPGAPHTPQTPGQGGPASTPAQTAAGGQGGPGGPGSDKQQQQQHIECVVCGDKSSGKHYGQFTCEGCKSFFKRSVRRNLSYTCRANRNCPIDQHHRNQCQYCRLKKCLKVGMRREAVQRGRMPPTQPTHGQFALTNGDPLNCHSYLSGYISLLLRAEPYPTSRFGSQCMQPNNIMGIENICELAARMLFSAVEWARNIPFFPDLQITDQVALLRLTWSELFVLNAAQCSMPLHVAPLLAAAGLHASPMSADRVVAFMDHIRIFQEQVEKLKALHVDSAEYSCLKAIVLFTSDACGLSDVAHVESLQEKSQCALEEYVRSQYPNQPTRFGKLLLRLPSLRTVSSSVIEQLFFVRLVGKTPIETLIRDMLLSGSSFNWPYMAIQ
Gli-Sufu antag – antagonists of Gli-Sufu signaling. Sufu-KO-LIGHT fibroblasts, Gli luciferase reporter luminescence. inhibition, % at 5 µM. 0.74% of 340,000 active;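 active = inhibition above about 55%, limit read from the data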;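 note: 0% = DMSO-treated cells and 100% = wells with medium but no cells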
Cardio protect – protects H9c2 cardiomyocytes from peroxide injury | H2O2 injury protection, ATPLite, 2 h | protection from H2O2 cell death, % at 20 µM | 0.63% of 360,000 active | AID 588492;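 active = compounds giving at least 50% protection of heart cells from peroxide-induced death in the single-dose screen, raw or plate-pattern-corrected value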;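 note: 0% = DMSO wells with peroxide and 100% = DMSO wells without peroxide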
Jurkat NFkB inh – inhibitors of the PMA/ionomycin-induced NF-kB reporter in Jurkat cells | PMA/ionomycin-induced NF-kB luciferase reporter, luminescence | inhibition, % at 4 µM | 0.53% of 330,000 active | AID 435003; in the data active = inhibition above about 50%
TAG inh – reduces triacylglycerol accumulation in H9c2 cells | Nile Red lipid (TAG) fluorescence; cells loaded with 200 µM oleic acid | inhibition, % at 12.5 µM | 0.66% of 230,000 active | AID 651582;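 active = pattern-corrected inhibition of lipid staining of at least 50% with the nuclear-stain viability signal not falling by more than 50%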;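 note: 0% = DMSO wells and 100% = triacsin C control wells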
697 NFkB inh – inhibitors of the PMA/ionomycin-induced NF-kB reporter in 697 B cells; 697 B-cell NF-kB luciferase reporter, 16 h; inhibition, % at 4 µM; 0.33% of 330,000 active; in the data active = inhibition above about 35%
The depositor's hits bear a star. Most compounds without a hit are left out; they make up all but 2.6% or so of the library.

O=C(Cc1cn(Cc2ccccc2)c2ccccc12)Nc1ccc(Nc2cccnc2)c(Br)c1 was read as COUP-TFII inh 9.
Screening CC(COc1ccccc1)CN1CCC(C(O)(c2ccccc2)c2ccccc2)CC1 (stereo not drawn) returned COUP-TFII inh -2.
CCn1c(COc2ccccc2)nnc1SCC(=O)Nc1ccc(Oc2ccccc2)cc1 was read as COUP-TFII inh 15.
Screening O=C(O)c1ccc(-c2nc3ccccc3s2)o1 returned COUP-TFII inh -6, Gli-Sufu antag -25, Cardio protect -4, Jurkat NFkB inh -4, TAG inh 13 and 697 NFkB inh -39.
Screening CCc1nc2ccc(C(=O)Nc3cccc(OCC(=O)N(C)C)c3)cn2c1N(C)Cc1cc2ccccc2s1 returned COUP-TFII inh 5, Cardio protect 54* and TAG inh 9.
O=C1NC(c2ccc(Cl)c([N+](=O)[O-])c2)Nc2ccccc21 (stereo not drawn) was read as COUP-TFII inh 8, Gli-Sufu antag 28, Cardio protect 55*, Jurkat NFkB inh -1, TAG inh 0 and 697 NFkB inh -4.
`O=[N+]([O-])c1cccnc1N/N=C/c1ccccc1O` gave COUP-TFII inh -13, Gli-Sufu antag 28, Cardio protect 30, Jurkat NFkB inh -16, TAG inh 7 and 697 NFkB inh -120.
For CCOC(=O)C1=CCN(S(=O)(=O)c2ccc(Br)cc2)C1c1cccc(F)c1 (stereo not drawn) the results were COUP-TFII inh -5.
CC1CCN(C(=O)CSc2nc3ccccc3c(=O)[nH]2)CC1 was read as COUP-TFII inh -4, Gli-Sufu antag -22, Cardio protect 44, Jurkat NFkB inh 1, TAG inh 7 and 697 NFkB inh 19.
For CCCCOc1ccc(C(=O)N/C(=C\c2ccc(OC)cc2)C(=O)OCc2ccco2)cc1 the results were COUP-TFII inh -17, Gli-Sufu antag 10, Cardio protect 57*, Jurkat NFkB inh -2, TAG inh 2 and 697 NFkB inh 20.
`O=C(Nc1cccc(N=Cc2cc(Br)cc(Br)c2O)c1)c1ccco1` gave COUP-TFII inh 5, Gli-Sufu antag -13 and Cardio protect 51*.
For O=C(NC1CCCCN(Cc2cccc(Cl)c2)C1=O)c1cccc2nsnc12 (stereo not drawn) the results were COUP-TFII inh 8.
CC(C)(C)OC(=O)NCC12C=CC(O1)C1C(=O)N(Cc3ccccc3)C(=O)C12 (stereo not drawn) was read as COUP-TFII inh 4, Gli-Sufu antag 1, Cardio protect 80*, Jurkat NFkB inh 2, TAG inh 1 and 697 NFkB inh 2.
`C=CCOc1ccc(C=Nc2ccc(OC)cc2)c(O)c1` gave COUP-TFII inh -6, Gli-Sufu antag -4, Cardio protect 63*, Jurkat NFkB inh 2, TAG inh -16 and 697 NFkB inh 15.
For Cc1ccc(S(=O)(=O)N(C)C)cc1NC(=O)COC(=O)Cc1n[nH]c(=O)c2ccccc12 the results were COUP-TFII inh 8, Gli-Sufu antag 10, Cardio protect 75*, Jurkat NFkB inh 11, TAG inh 4 and 697 NFkB inh -3.
For COc1cccc(CNC(=O)Cn2c(-c3ccccc3)cc(C(C)=O)c2C)c1 the results were COUP-TFII inh -6.
`COC(=O)c1sccc1N/N=C/c1ccc(OC)c(OC)c1OC` gave COUP-TFII inh -24, Gli-Sufu antag -57, Cardio protect 1, Jurkat NFkB inh -29 and 697 NFkB inh -41.
For O=C1c2ccccc2NC(c2ccc(-c3ccc(Br)cc3)o2)N1O (stereo not drawn) the results were COUP-TFII inh 13, Gli-Sufu antag -2, Cardio protect 65*, Jurkat NFkB inh -1 and 697 NFkB inh -12.
`C=CCN(CC#Cc1ccccc1)Cc1ccc2c(c1)OCO2` gave COUP-TFII inh -13.
For O=C(OCc1ccccc1)c1ccc(NCc2cc(O)ccc2O)cc1 the results were COUP-TFII inh 56*, Gli-Sufu antag 11, Cardio protect -11 and TAG inh 109.
Screening CCCCNC(=O)NCCCN1CCN(c2ccc(F)cc2)CC1 returned COUP-TFII inh 1.
For O=C(N/N=C/c1ccc(O)c(O)c1)c1ccc(CSc2cccc3cccnc23)cc1 the results were COUP-TFII inh -10, Gli-Sufu antag 26, Cardio protect 88*, Jurkat NFkB inh -23 and 697 NFkB inh 0.
`C=C1C(=O)C23CCC4C(C)(C(=O)OC)CCCC4(C)C2CCC1(O)C3` (stereo not drawn) gave COUP-TFII inh 78*, Gli-Sufu antag 44, Cardio protect -21 and TAG inh 117.
`CCOC(=O)c1cnc(Nc2nc3ccccc3o2)nc1CSc1nnc(C)s1` gave COUP-TFII inh -26, Gli-Sufu antag -48, Cardio protect 60*, Jurkat NFkB inh -33, TAG inh -13 and 697 NFkB inh -97.
`Oc1ccc(/C=N/Nc2cc(N3CCOCC3)nc(N3CCOCC3)n2)cc1O` gave COUP-TFII inh -3, Gli-Sufu antag 23, Cardio protect 53*, Jurkat NFkB inh -8 and 697 NFkB inh -27.
Screening Cc1ccc(O)c(CNCCNCc2cc(C)ccc2O)c1 returned COUP-TFII inh 1, Gli-Sufu antag 19, Cardio protect 65*, Jurkat NFkB inh 29, TAG inh 21 and 697 NFkB inh -6.
O=C(N/N=C/c1cc(Br)ccc1O)c1ccccc1Cl was read as COUP-TFII inh -15, Gli-Sufu antag 21, Cardio protect 56*, Jurkat NFkB inh 20 and 697 NFkB inh -34.
Screening COc1ccnc(Oc2ccccc2)c1C(=O)N/C=N/OCc1ccc(F)cc1Cl returned COUP-TFII inh -15, Gli-Sufu antag -19, Cardio protect 69*, Jurkat NFkB inh -8 and 697 NFkB inh -4.
COc1ccc(Cl)c2c1[nH]c1nc(SCc3cccnc3)nnc12 was read as COUP-TFII inh 5, Gli-Sufu antag 5, Cardio protect -2, Jurkat NFkB inh 0, TAG inh 14 and 697 NFkB inh 15.
For COc1cc(/C=N/NC(=O)c2ccccc2O)ccc1OCC(=O)Nc1ccccc1 the results were COUP-TFII inh -20, Gli-Sufu antag 8, Cardio protect 78*, Jurkat NFkB inh -48, TAG inh -8 and 697 NFkB inh 13.
For CC(C)CCN(C)C1CCN(C(=O)Nc2ccc3c(c2)OCO3)CC1 the results were COUP-TFII inh 11.
